The source made the active and inactive calls.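 How the source made its calls: active means any inhibition of parasite growth seen in the dose series, which yields a fitted potency; inactive means compounds showing no inhibition.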
Test: Inhibitors of Cruzain: Trypanosoma Cruzi Growth Inhibition Assay
Settings: T. cruzi in NIH/3T3, beta-gal CPRG absorbance, 4 d
Description: Cruzain is a cysteine protease from the tropical parasite Trypanosoma cruzi. This assay protocol is for testing followup compounds for T. Cruzi growth inhibition. See following references for additional details: Jadhav A, et al. J Med Chem. 2010 Jan 14;53(1):37-51. Mott BT, et al. J Med Chem. 2010 Jan 14;53(1):52-60. Ferreira, et al. J Med Chem. 2010 Jul 8;53(13):4891-905. Bettiol E, et al. PLoS Negl Trop Dis. 2009;3(2):e384. Assay Provider: Shoichet, Brian; University of California, San Francisco and Ana Rodriguez, New York University School of Medicine. Screening Center PI: Austin, C.P. Screening Center: NIH Chemical Genomics Center [NCGC]
NIH/3T3 cells and parasites were harvested, washed once and resuspended in DMEM supplemented with 2% FBS and Pen-Strep-Glut. […] Different numbers of NIH/3T3 cells were seeded in 96-well plates. After 3 h, compounds were added at the indicated concentrations and mixed by pipetting. BZN tablets (Rochagan, Roche) dissolved in DMSO and 4uM Amphotericin B solution (Sigma-Aldrich) were used as positive controls. Different numbers of T. cruzi parasites were added in a final volume of 200 ul/well. […] Plates were incubated at 37 degrees C for 4 h and absorbance was read at 590 nm using a Tecan Spectra Mini plate reader. […] The IC50 was determined as the concentration at which the activity (absorbance) was half that in the absence of compound. […]

**Q.** For `Cc1ccc(OCCn2c(CCNC(=O)C3CCCCC3)nc3ccccc32)cc1`, which Potency is on record?
**A.** 64 µM (active)
